Paper PMC5540273 (PLoS ONE, 2017)

Key:
Details in all cases: concentration: 1 μM, replicates: in singlicate; n = 1
[1] = tested on: RPS6KA4(Kin.Dom.1-N-terminal)
[2] = tested on: RPS6KA4(Kin.Dom.2-C-terminal)
[3] = tested on: RPS6KA5(Kin.Dom.1-N-terminal)
[4] = tested on: RPS6KA5(Kin.Dom.2-C-terminal)
[5] = tested on: T1, RSK1(Kin.Dom.1-N-terminal)
T1 construct: gene RPS6KA1

[6] = tested on: T2, RSK1(Kin.Dom.2-C-terminal)
T2 construct: gene RPS6KA1

[7] = tested on: T3, RSK2(Kin.Dom.1-N-terminal)
T3 construct: gene RPS6KA3

[8] = tested on: T4, RSK2(Kin.Dom.2-C-terminal)
T4 construct: gene RPS6KA3

[9] = tested on: T5, RSK3(Kin.Dom.1-N-terminal)
T5 construct: gene RPS6KA2

[10] = tested on: T6, RSK3(Kin.Dom.2-C-terminal)
T6 construct: gene RPS6KA2

[11] = tested on: T7, RSK4(Kin.Dom.1-N-terminal)
T7 construct: gene RPS6KA6

[12] = tested on: T8, RSK4(Kin.Dom.2-C-terminal)
T8 construct: gene RPS6KA6

[13] = tested on: S6K1
[14] = tested on: SBK1
[15] = tested on: SGK2
[16] = tested on: SGK3
[17] = tested on: SGK
[18] = tested on: SIK2
[19] = tested on: SIK
[20] = tested on: SLK
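Further: KINOMEscan kinase panel screen.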

Compound	%Inh [1] [%]	%Inh [2] [%]	%Inh [3] [%]	%Inh [4] [%]	%Inh [5] [%]	%Inh [6] [%]	%Inh [7] [%]	%Inh [8] [%]	%Inh [9] [%]	%Inh [10] [%]	%Inh [11] [%]	%Inh [12] [%]	%Inh [13] [%]	%Inh [14] [%]	%Inh [15] [%]	%Inh [16] [%]	%Inh [17] [%]	%Inh [18] [%]	%Inh [19] [%]	%Inh [20] [%]
Cc1cccc(NC(=O)Nc2ccc(Oc3ncnc4ccn(C)c34)cc2)c1	0	0	0	0	0	0	0	2	0	0	0	0	0	0	0	0	0	7	10	0
Nc1ncc(-c2ccc3nccc(-c4ccncc4)c3c2)cc1S(=O)(=O)N1CCOCC1 [GSK1627798]	0	0	18	0	14	0	0	0	7	0	14	22	0	3	0	7	0	0	0	36
Cl.c1ccc(-c2ccc3c(Nc4ccc5[nH]ncc5c4)ccnc3c2)nc1 [GW440137]	0	0	2	34	20	6	0	0	6	0	0	0	0	0	0	21	58	0	0	31
Cc1occc1-c1ncc(OC[C@@H](N)Cc2c[nH]c3ccccc23)cc1-c1ccc2[nH]nc(C)c2c1.O=C(O)C(F)(F)F [GSK682037]	8	0	49	0	7	0	79	0	22	0	61	0	56	19	0	20	0	65	54	95.2
Nc1ncc(-c2cccnc2)c2scc(-c3ccc4c(c3)CCN4C(=O)Cc3ccccc3)c12 [GSK683281]	24	0	21	0	21	1	0	24	14	0	0	26	0	25	0	10	0	4	19	33
C[C@@H](Oc1cc(-n2cnc3cc(-c4ccnc(NCCS(C)(=O)=O)c4)ccc32)sc1C(N)=O)c1ccccc1Cl [GSK907232]	57	0	4	0	11	2	32	4	66	0	20	14	0	1	13	0	4	50	20	99
Cc1ccc(F)c(C(=O)Nc2cccc(-c3nn4ccccc4c3-c3ccnc(Nc4cccc(F)c4)n3)c2)c1F [GSK361061]	34	0	21	0	65	7	4	0	0	7	0	13	0	100	4	2	11	29	68	94.2
CCc1ccc(-c2ccc3c(c2)-c2c(cnn2C)S(=O)(=O)N3C)cc1	5	0	7	0	10	0	0	29	17	13	0	0	4	0	0	0	0	4	6	0
COc1ccc(Nc2nccc(N3CCC(NC(=O)Nc4cccc(OC)c4)C3)n2)cc1 (stereo not shown) [GSK1379742]	15	0	10	0	0	0	15	1	0	0	0	24	0	0	0	0	3	0	0	17
O=C(O)C(F)(F)F.O=C(O)C(F)(F)F.O=c1[nH]ccc2nc(N[C@@H]3CCCNC3)nc(Nc3ccc(S(=O)(=O)N4CCOCC4)cc3)c12 [GSK2177277]	98.7	98.5	77	74	96	75	99.7	11	99.3	90.2	99.4	52	98.8	92.7	96.1	99.2	88	84	78	98.4
CCn1c(-c2nonc2N)nc2c(C#CC(C)(C)O)nc(OC[C@H](N)c3ccccc3)cc21 [GSK943949]	0	57	6	0	59	0	0	0	0	0	0	0	4	0	18	0	6	0	2	6
O=C(NC1CCN(c2ccnc(Nc3ccc(F)cc3)n2)C1)c1cc2ccccc2s1 (stereo not shown) [GSK1379716]	17	0	29	0	22	13	4	0	20	4	0	24	0	24	0	0	14	6	11	32
COc1cc(Nc2nccc(N3CCC(NC(=O)c4cc5ccccc5s4)C3)n2)cc(OC)c1OC (stereo not shown) [GSK1379760]	0	0	5	4	16	46	0	18	0	0	0	11	17	17	0	10	11	15	14	76
c1ccc(-c2cnc3nccnn23)cc1 [AH20685]	0	0	9	0	0	0	0	0	0	0	0	0	10	5	0	0	0	0	0	11
Fc1ccc(-c2ncn(C3CCNCC3)c2-c2ccnc(Oc3ccc(-c4ccccc4)cc3)n2)cc1 [SB-245391]	12	0	0	6	27	0	34	41	0	0	18	9	11	52	18	12	12	4	12	0
Clc1ccc(-c2nn3ncccc3c2-c2ccnc(Nc3ccc4c(c3)OCCO4)n2)cc1 [GW829116]	4	0	0	8	18	32	23	0	0	0	0	88	9	0	0	0	35	30	1	87
Cl.Cl.NCC(NC(=O)c1cc(-c2ccccc2)c(-c2ccnc3[nH]ccc23)s1)c1ccccc1 (stereo not shown) [GSK1321561]	24	0	4	0	0	62	14	61	0	0	0	0	6	11	27	15	0	0	11	31
